This note sets out measurements from ChEMBL document CHEMBL3988442, “University of Dundee, Small-Polar-MMV Screening Library” (2021).

Molecules are shown by their SMILES.

Experiment [1] concerns the target T1, Aspartate--tRNA(Asp/Asn) ligase (Mycobacterium tuberculosis (strain ATCC 25618 / H37Rv)) (UniProt P9WFW3). Note: in the data most compounds retested in dose-response had high values.
T1 sequence (whole entry): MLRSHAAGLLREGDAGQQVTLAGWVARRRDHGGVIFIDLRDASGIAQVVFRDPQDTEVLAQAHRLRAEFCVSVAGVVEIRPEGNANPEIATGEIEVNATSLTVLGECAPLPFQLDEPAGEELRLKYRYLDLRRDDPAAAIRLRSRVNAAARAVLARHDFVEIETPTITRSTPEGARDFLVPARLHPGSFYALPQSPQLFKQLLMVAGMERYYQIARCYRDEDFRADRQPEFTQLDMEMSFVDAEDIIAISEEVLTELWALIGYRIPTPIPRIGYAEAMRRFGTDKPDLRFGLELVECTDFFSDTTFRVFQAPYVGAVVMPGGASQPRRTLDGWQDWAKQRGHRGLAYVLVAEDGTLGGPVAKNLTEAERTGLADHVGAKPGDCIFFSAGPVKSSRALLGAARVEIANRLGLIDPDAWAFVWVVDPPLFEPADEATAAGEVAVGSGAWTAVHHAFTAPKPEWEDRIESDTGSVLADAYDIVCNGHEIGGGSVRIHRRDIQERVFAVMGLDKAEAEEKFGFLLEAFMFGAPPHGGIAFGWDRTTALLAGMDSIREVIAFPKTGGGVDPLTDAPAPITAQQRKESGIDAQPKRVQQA
Put plainly: Assay for Asp RNA synthetase-1 from Mycobacterium tuberculosis. The format is functional. Further details: scale not given: direction of the effect not stated beside the values. As to conditions: 30 µM.

The target of experiment [2] is Shiga toxin 2 (Escherichia coli O157:H7) (UniProt P09385+P09386). Nature of the experiment: E. coli 0.157:H7 Shiga Toxin SOP - stx2 screening assay. The format is functional. Further details: scale not given: direction of the effect not stated beside the values. As to conditions: 30 µM.

On to `CN(Cc1ccc(N2CCCCC2)cc1)Cc1noc(C(C)(C)C)n1`, for which the Percent Effect in experiment [1] is 1.93%; in experiment [2], -7.66%.
As to `CC(C)(NCC(=O)NCC(F)(F)F)c1ccc2c(c1)OCCO2`, the Percent Effect in experiment [1] was -0.335%; in experiment [2], 22.1%.
For `N#Cc1ccc(CN2CCC(c3ccnn3CCO)CC2)cc1`, the figures for the Percent Effect in experiment [1] and in experiment [2] were 1.21% and 23.2%, respectively.
Regarding `CCC(=O)N1CCCC1c1nccnc1Nc1nc(C)cc(C)n1` (stereo not drawn), the Percent Effect is 4.25% in experiment [1] and -28.8% in experiment [2].
As for `Cc1nc(O)c2nnn(C[C@H]3CCCN3C(=O)CCC3CCCC3)c2n1`, the Percent Effect in experiment [1] was 2.01%; in experiment [2] it was 13%.
On the same counts, the results for `CC(C)c1nc2c(n1C)CCN(Cc1nc(-c3ccsc3)no1)C2` are -3.99% and -3.44%.
Take `O=C(CCc1ccccn1)N1CCc2cc(Cl)cc(Cl)c2C1`: the Percent Effect in experiment [1] is 15.8%; in experiment [2], -69.6%.
For `CCc1csc(C2CCCN(C(=O)c3ccc(OC)nn3)C2)n1` (stereo not drawn), in that order: -3.92% and 14.7%.
As to `CCn1ncc2c1C(COC)CN(Cc1ccc(OC)cc1)C2` (stereo not drawn), the Percent Effect in experiment [1] is -4.44%; in experiment [2], -3.46%.
On the same counts, the results for `CCC(CNC(=O)c1ccc(=O)[nH]n1)N1CCc2ccccc2C1` (stereo not drawn) are 2.11% and -11.6%.
As to `COCCO[C@@H]1C[C@H]2CN(C(=O)c3cnccn3)CCN2C1`, the Percent Effect in experiment [1] is 6.43%; in experiment [2] it was -13%.
`Cc1nnc(N2CCOC(Cn3cccn3)C2)c(C#N)c1C` (stereo not drawn): the Percent Effect in experiment [1] came to 3.88%; in experiment [2], 19.5%.
For `CCN1CCn2nc(CCC(=O)N3CCCC3)cc2C1`, the values for the Percent Effect in experiment [1] and in experiment [2] were -0.386% and -5.54%, respectively.
On the same counts, the results for `COc1cc(N2C[C@@H]3COC[C@]3(COc3cccnc3)C2)ncn1` are -3.68% and -5.75%.
On the same counts, the results for `CN(CCc1ccccn1)S(=O)(=O)N1CCCC1c1ccco1` (stereo not drawn) are 2.3% and 32.1%.
Turning to `CCN1CC(C(=O)N(C)Cc2ccon2)CC1=O` (stereo not drawn), the Percent Effect in experiment [1] was -0.748%; in experiment [2], -14.8%.
For `CC(C)NC(=O)N1C[C@H]2C[C@H](C(=O)NCc3ccccc3)[C@@H](C1)O2`, in that order: 2.3% and 1.68%.
Consider `CS(=O)(=O)NCC1CCCN(C(=O)Nc2cccnc2N2CCCC2)C1` (stereo not drawn), for which the values for the Percent Effect in experiment [1] and in experiment [2] were 6.08% and -16.6%, respectively.
In the case of `CCS(=O)(=O)N(C)C(=O)c1cc(C)n(-c2cccc(OC)c2)c1C`, the Percent Effect in experiment [1] was -6.83%; in experiment [2], -4.96%.
